In the library only some 12% were active in any assay of this set; here they are far more common.
JMJD2A Tudor inh: inhibitors of human JMJD2A Tudor domain | AlphaScreen JMJD2A-Tudor / H3K4me3 peptide binding | Potency, µM (doses to about 114 µM), for the others: at the top dose activity change, negative = inhibition, usual class: inhibitors | 4.4% of 390,000 active | O75164; note: % is set by controls: 0 for no effect and ±100 for the full control effect; nearly all actives have a fitted effect of over 50% in size
HP1b binding inh: HP1-beta chromodomain-methylated histone interaction inhibition; AID 540317; AlphaScreen HP1-beta / biotin-H3K9me3 peptide binding; Potency, µM (doses to about 114 µM), for the others: top-dose activity change, negative = inhibition, usual class: inhibitors; 0.56% of 390,000 active; note: nearly all actives have a fitted effect of over 70% in size
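Compound inhibition of the preformed complex between 50 nM HP1-beta and 50 nM biotinylated H3K9me3 peptide was read by AlphaScreen. Buffer was PBS pH 7.4 with 0.01% Tween-20. Incubations ran 30 min at room temperature, with 10 ug/mL donor/acceptor beads.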
G9a inh: inhibitors of human histone lysine methyltransferase G9a; G9a H3K9 monomethylation, AlphaScreen, 2 h; Potency, µM (doses to about 102 µM), inactives show top-dose activity, negative = inhibition, most hits filed as inhibitors; 8.8% of 350,000 active; Q96KQ7; note: % is set by controls: 0 for no effect and ±100 for the full control effect; nearly all actives have a fitted effect of over 75% in size
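AlphaScreen detection with an anti-monomethyl H3K9 antibody quantified product after a 2 h room-temperature reaction containing 500 nM biotinylated H3K9 peptide, 20 µM SAM and 20 nM enzyme, which had been preincubated 15 min with compound.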
Sfp inh: inhibitors of Bacillus subtilis Sfp phosphopantetheinyl transferase | 3.5% of 310,000 active | Potency, µM, without a hit: largest response in the series, negative = inhibition, hits mostly inhibitors | Biochemical Sfp PPTase activity, qHTS | AID 1490 | Q9F4F7;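 note: the enzyme is Sfp with the accession as filed and its product quenches rhodamine fluorescence; 0% = enzyme reaction without inhibitor and -100% = no enzyme wells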
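Fluorescence-quenching assay with 15 nM Sfp, 5 uM rhodamine-CoA and 12.5 uM BHQ-2-labelled ybbR peptide in pH 7.6 Hepes/MgCl2 buffer. Enzyme was pre-incubated with compound for 15 min at room temperature. Rate was taken from the 30-min fluorescence change (525/598 nm).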
BAZ2B inh: inhibitors of human BAZ2B bromodomain | Potency, µM (titrated, usually from 114 µM), for the others: at the highest dose activity change, negative = inhibition, most hits filed as inhibitors | 4.4% of 360,000 active | AlphaScreen BAZ2B-H3K14Ac peptide displacement; note: % is set by controls: 0 for no effect and ±100 for the full control effect; nearly all actives have a fitted effect of over 60% in size
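BAZ2B (50 nM) with biotin-H3(5-23)K14Ac peptide (50 nM) in PBS pH 7.4, 0.01% Tween-20, preformed 30 min, then compound 30 min at room temperature; top concentration 110uM. AlphaScreen streptavidin donor/nickel chelate acceptor beads (10 ug/mL final), 20 min dark, signal read.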
* marks the source's active call; other numbers are inactive results; ? = inconclusive; . = no result given; [ ] = dose if it differs, or a comment. Calls come from the whole dose curve; as a rule, active = well fitted curve in the direction sought with a large enough effect; inconclusive = small, poorly fitted or top-dose-only effect, or another doubt; inactive = no such curve, though single readings can be large; an effect the other way counts as inactive or inconclusive. Potency is the fitted concentration of half-maximal effect.

SMILES | JMJD2A Tudor inh | HP1b binding inh | G9a inh | Sfp inh | BAZ2B inh
CCOc1ccc(-c2nnc(SCC(=O)c3ccc(Br)cc3)n2-c2ccccc2)cc1 | -4.1% | 32.8% | ? | . | -24.4%
CCN1CCN(C(=O)c2c(-c3c(F)cccc3Cl)noc2C)CC1 | 0.8%[57.1 µM] | 50.0% | 12.3% | -5.9% | -12.4%
COc1ccc(CCNC(=O)CSc2ccc(-c3ccco3)nn2)cc1OC | -8.2% | 52.2% | 44.7µM* | ? | 3.7%
O=C(CN1C2=NCCCN2c2ccccc21)c1ccc([N+](=O)[O-])cc1 | -12.0% | 41.8% | 39.8µM* | -13.7% | -12.1%
COc1cccc(C2/C(=C(/O)c3ccccc3)C(=O)C(=O)N2Cc2ccco2)c1 (centres undefined) | -19.4% | 3.1% | 56.2µM* | ? | -22.0%
CCN(CC)c1ccc(/C=C(\C#N)c2nc(-c3cccs3)c(NC(C)=O)s2)cc1 | . | . | 10µM* | ? | 20µM*
CCC1(c2ccc(F)cc2)NC(=O)N(CC(=O)Nc2cccc(S(=O)(=O)N3CCCCC3)c2)C1=O (centres undefined) | -24.3% | 12.0% | 3.7%[0.501 µM] | . | 4.2%
CC1C(c2ccc3c(c2)OCO3)c2cc3c(cc2OC1N1CCOCC1)OCO3 (centres undefined) | 17.8µM* | ? | . | . | .
O=[N+]([O-])c1cccc(-c2ccc(SCc3cccnc3)nn2)c1 | -20.4% | 7.1% | -4.9% | 6.3% | ?
Nc1cc2nsnc2cc1Br | -34.7% | ? | ? | 39.8µM* | 12.0%[57.1 µM]
CC(C)(C)c1ccc(OCCCNCc2ccccc2)cc1 | 3.55µM* | ? | 10µM* | -43.0% | ?
O=[N+]([O-])c1ccc(Cl)c(/C=N/N2CCN(Cc3ccccc3Cl)CC2)c1 | ? | ? | 44.7µM* | 5.4% | 25.1µM*
O=C(/C=C/c1ccc(Br)cc1)NC(=S)NNC(=O)c1ccco1 | -15.7% | 12.5% | ? | -2.5% | 6.7%
Cc1ccc(S(=O)(=O)NCC(=O)OCC(=O)NCCc2ccccc2)cc1 | -3.4% | 26.6% | -53.7% | . | -5.6%
COc1ccc(S(=O)(=O)Nc2cccc(-c3ccc4nncn4n3)c2)cc1F | -17.6% | 22.4% | 9.2% | 3.4% | -18.1%
COc1cccc(NC(=O)CSc2ccc(-c3sc(C)nc3C)nn2)c1 | -13.2% | 3.3% | 14.4% | -8.4% | -3.1%
Cc1ccc(CCNC(=O)CS(=O)Cc2nc(-c3ccccc3Cl)oc2C)cc1 (centres undefined) | 2.3% | 69.2% | 50.1µM* | -16.8% | -27.1%
O=C(CSc1ccsc1[N+](=O)[O-])N1CCCCCC1 | -13.3% | 4.4% | 44.7µM* | -9.3% | .
CCOC(=O)Cc1csc(N/N=C\c2ccc(N(C)C)cc2)n1 | 39.8µM* | -14.2% | 44.7µM* | ? | 11.2µM*
c1ccc(-n2cccc2CNC2CCCCC2)cc1 | 3.55µM* | ? | ? | -13.9% | ?
O=C(COC(=O)c1cncc(Br)c1)NCCC1=CCCCC1 | 6.3% | 38.8% | 50.1µM* | -12.6% | -6.1%
Cc1ccc(N2C(=O)CSC23C(=O)N(CC(=O)Nc2ccccc2F)c2ccccc23)cc1C (centres undefined) | -11.3% | 33.4% | -31.5%[59 µM] | . | -2.0%[57.1 µM]
CCOc1ccc(NC(=O)C(C)Sc2nnc(C)n2C)cc1 (centres undefined) | ? | 5.3% | -10.7%[59 µM] | 10.5% | -5.0%
O=C(NC1CCCCC1)c1cc2c(Cl)nc3ccccc3c2s1 | -2.0% | 41.4% | 0.7%[59 µM] | . | -3.9%
CCOC(=O)C1=C(C)NC2(O)c3ccccc3C(=O)C12O (centres undefined) | ? | 0.7% | -32.6%[59 µM] | 79.4µM* | ?
SMILES | JMJD2A Tudor inh | HP1b binding inh | G9a inh | Sfp inh | BAZ2B inh
NC(=O)c1cc2cc(Br)ccc2o/c1=N/NC(=O)c1cccc(F)c1 | -1.8% | 21.7% | -7.8% | -0.9% | 4.1%
O=C(Cn1nnc(-c2ccncc2)n1)Nc1ccc2c(c1)CCC2 | -22.6% | 24.2% | 5.1%[59 µM] | -2.0% | 1.6%
COc1ccc(Br)cc1C(=O)Nc1cccc2ncccc12 | -14.3% | 55.9% | -24.4% | 8.8% | -18.3%
CC(=O)N(C1CC(C)C(C#N)(C#N)C1(C#N)C#N)N(C)C (centres undefined) | -17.5% | 20.4% | 12.6µM* | 10µM* | -9.6%
O=C(Cc1ccc(Cl)cc1)N/N=C/c1cccc(O)c1 | -20.3% | 26.5% | 44.1% | 14.0% | 0.0%
CC(C)(C)CNc1cc(N2CCOCC2)ccc1[N+](=O)[O-] | ? | -16.5% | 31.6µM* | 0.9% | ?
Cc1ccc(NCc2ccccc2F)cc1 | 0.0% | 20.8% | ? | -1.9% | -35.5%
Cc1ccc(CCNC(=O)CCCn2c(=O)c3cccn3c3ccc(F)cc32)cc1 | -15.8% | 17.0% | -0.2%[59 µM] | . | -21.0%
Cc1ccc(S(=O)(=O)N2CCOCC2)cc1-c1n[nH]c(=S)n1-c1ccccc1 | 6.31µM* | 36.8% | -7.5%[12.7 µM] | . | 10.1%
NC(=O)C1C(c2ccccc2)=C1c1ccccc1 | -17.0% | 15.7% | -4.8%[59 µM] | 14.6% | .
O=C(N/N=C/c1cccc2cccnc12)c1ccccc1O | 7.94µM* | 38.8% | 41.0% | 16.5% | 7.08µM*
N#Cc1c(N)n(-c2ccc(C(=O)O)cc2)c2nc3ccccc3nc12 | 7.0% | 39.2% | -5.5%[59 µM] | 18.3% | 2.3%
CCOC(=O)N1CCN(c2cc(NCCO)c([N+](=O)[O-])c3nonc23)CC1 | -13.9% | 11.4% | 17.3% | 4.6% | -6.8%
CN1CCN(C(c2ccccc2)c2nnnn2Cc2ccccc2)CC1 (centres undefined) | -8.5% | 14.0% | 19.8%[59 µM] | 15.4% | 6.1%
CN(CC(=O)Nc1ccc(Cl)c(C(F)(F)F)c1)C(=O)C1CC(=O)N(Cc2ccco2)C1 (centres undefined) | -7.9% | 52.4% | 28.6%[2.33 µM] | . | -0.1%
O=c1c2ccccc2nc2n1C(CBr)CS2 (centres undefined) | -13.4% | 14.5% | ? | -10.1% | -21.7%
O=C(N/N=C/c1cccs1)c1cc(-c2ccc(Cl)s2)[nH]n1 | ? | -5.0% | 50.1µM* | 19.6% | ?
O=C(NC(=S)NCc1ccco1)c1cccc(Cl)c1 | . | . | 70.8µM* | -2.9% | ?
Cn1ncc([N+](=O)[O-])c1C(=O)Nc1ccc(-c2ccccc2)cc1 | -14.4% | 35.7% | . | -1.9% | -2.8%
Fc1ccccc1NC(=S)NNc1ncc(C(F)(F)F)cc1Cl | -21.9% | -2.1% | 1.4%[59 µM] | 3.5% | -0.3%
Cc1ccc(-c2nnn(CC(=O)N(Cc3ccccc3F)C(C(=O)NC3CCCC3)c3ccncc3)n2)o1 (centres undefined) | -34.2% | 17.6% | 25.1µM* | 28.2µM* | 2.0%
COc1c(C)cccc1C(=O)NC(=S)Nc1cccc2nsnc12 | -2.1% | 36.1% | 44.7µM* | ? | -20.7%
COc1ccc(CCNC(=O)CC(c2ccccc2)c2cc(C)ccc2O)cc1OC (centres undefined) | -32.1% | 2.5% | 1.2%[2.33 µM] | 1.3% | -9.1%
Cc1ccc(S(=O)(=O)Cc2ccc(C(=O)O)o2)cc1 | 44.7µM* | -68.3% | 12.6µM* | -3.3% | 50.1µM*

Source: PubChem
